From PubChem
Bim-Mcl-1 – inhibitors of Bim-Mcl-1 interaction, human; Q07820; Bead-based flow cytometry, Bim peptide-Mcl-1 binding; inhibition, % at 10 µM; hit rate 0.1% among 190,000; AID 1009; in the data active means inhibition above about 40%;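 further: 0% = no compound tracer wells and 100% = peptide blocker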
Target sequence (Q07820 whole entry, looked up): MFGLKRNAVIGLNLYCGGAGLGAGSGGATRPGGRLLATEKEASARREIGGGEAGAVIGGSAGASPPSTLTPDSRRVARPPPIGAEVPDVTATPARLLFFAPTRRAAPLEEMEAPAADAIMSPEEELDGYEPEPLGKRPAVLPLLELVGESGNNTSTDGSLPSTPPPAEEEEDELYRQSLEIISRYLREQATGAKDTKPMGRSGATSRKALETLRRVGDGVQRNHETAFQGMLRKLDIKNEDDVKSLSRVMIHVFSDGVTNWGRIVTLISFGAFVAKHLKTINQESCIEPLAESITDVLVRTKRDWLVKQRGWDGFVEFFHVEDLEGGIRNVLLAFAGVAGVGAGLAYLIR
Mcl1 Noxa PPI – Mcl-1/Noxa interaction inhibition; inhibition, % at 21.7 µM; AID 1022; hit rate 1.5% among 220,000; TR-FRET Mcl-1/Noxa peptide binding, 2 h;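 active means compounds that cut the protein-peptide binding signal by more than 50% relative to plate controls in a single-dose test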;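 further: His-tagged Mcl-1 with rhodamine Noxa BH3 peptide and terbium anti-His antibody; 0% = Mcl-1 plus Noxa peptide wells and 100% = peptide-only wells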
MCL1 BIM primary – inhibitors of human MCL1 binding to BIM-BH3 peptide | GST-MCL1 / FITC-Bim-BH3 fluorescence polarization | inhibition, % at 10.9 µM | Q07820 | AID 2057 | hit rate 0.68% among 320,000;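 active means inhibition above the mean inhibition of all tested compounds plus 3 SD, set per campaign, cut at about 40% in these data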;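 further: 0% = DMSO wells and 100% = unlabeled Bim-BH3 peptide control; higher means more loss of mP so more displacement of Bim peptide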
Mcl1-Bid inh – disrupts binding of human Mcl-1 to Bid peptide; TR-FRET Mcl-1/Bid-Dy647 peptide binding, 1536-well; Q07820; hit rate 0.97% among 220,000; inhibition, % at 21.7 µM;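 active means compounds that cut the binding signal by more than half at the single screening dose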;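 further: His-tagged Mcl-1 with europium anti-His antibody binding Bid BH3 peptide; 0% = Mcl-1 plus peptide wells and 100% = peptide-only wells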
14-3-3 Bad PPI – disrupts binding of bovine 14-3-3 zeta to phospho-Bad peptide; AID 781; TR-FRET 14-3-3zeta/Dy647-pBad peptide displacement, 1 h; inhibition, % at 21.7 µM; hit rate 0.71% among 220,000;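 active means inhibition above about 70%, limit read from the data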;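 further: 0% = full 14-3-3 plus peptide FRET controls and 100% = background without 14-3-3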
Target sequence (P63103 whole entry, looked up): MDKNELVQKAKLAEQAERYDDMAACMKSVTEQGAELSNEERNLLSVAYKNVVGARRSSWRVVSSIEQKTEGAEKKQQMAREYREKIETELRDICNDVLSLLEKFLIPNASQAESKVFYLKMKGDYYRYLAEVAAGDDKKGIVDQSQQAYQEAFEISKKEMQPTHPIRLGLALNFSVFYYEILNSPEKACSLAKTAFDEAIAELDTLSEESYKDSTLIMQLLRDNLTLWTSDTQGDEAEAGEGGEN
The depositor's hits bear a star; / = no result given; ! = not confirmed by another sample; [ ] = another dose, or the depositor's remark. A selection: hits, their analogues and other compounds. The true share with any hit is near 2.5%.

SMILES | Bim-Mcl-1 | Mcl1 Noxa PPI | MCL1 BIM primary | Mcl1-Bid inh | 14-3-3 Bad PPI
COc1cccc(OC)c1OCCCCCCN1CCN(C)CC1 | / | / | 4 | / | /
O=C(CN1CCc2ccccc2C1)Nc1cccc(S(=O)(=O)N2CCCC2)c1 | -2 | 12 | -4 | 8 | 80*
FC(F)(F)c1cccc(N2CCN(Cc3cccnc3)CC2)c1 | -1 | 28 | -7 | 37 | 52
CC(C)N(C(=O)CSc1nnnn1-c1ccc2c(c1)OCO2)C(C)C | -3 | -1 | -10 | 65* | -11
O=C(COC(=O)CCC(=O)c1ccc(F)cc1)Nc1ccccc1 | -2 | 14 | 4 | 28 | 11
Cn1cc(CN2C[C@]3(C)C[C@H]2CC(C)(C)C3)c(-c2ccc3c(c2)OCCO3)n1 | 50* | 11 | 12 | -20 | -5
COc1ccccc1C(=O)Nc1ccnn1C1CCN(C(C)CSC)CC1 (configuration not stated) | / | / | 45* | / | /
Cc1ccccc1-n1nc2c(c1NC(=O)c1cccc(F)c1)CS(=O)C2 (configuration not stated) | 0 | -2 | -10 | -20 | 8
Cc1ccccc1CNC(=O)Nc1cccs1 | 0 | 52* | 17 | -24 | -24
CCCCCCCCOC(=O)c1c(CSC(=N)N)n(C)c2cc(Br)c(OC(C)=O)cc12 | / | -12 | 4 | 2 | 85*
CN(Cc1ccccc1)C(=O)c1ccc(NC(=O)Cc2cccc(NC(=O)C3CCN(C(=O)C4CCC4)CC3)c2)cc1 | / | / | 6 | / | /
NC(N)=N/N=C/c1ccc(OCc2ccc(Cl)cc2)cc1 | 2 | -3 | 6 | -44 | 87*[fluorescence artefact?]
CCNC(=O)NCc1c(C)c(C)n(Cc2ccccc2)c1-n1cccc1 | 0 | 9 | -3 | -34 | 4
COc1ccc(CN2CCOCC2)c(C)c1C | -2 | 27 | -2 | 28 | 71*
CCC(C)c1ccc(NC(=O)c2cccnc2)cc1 (configuration not stated) | -1 | 27 | -2 | -10 | 3
COc1ccc(OC)c(-n2c(=S)[nH]c3cc(C(=O)N4CCN(c5ccccc5)CC4)ccc3c2=O)c1 | 48* | 8 | 6 | -61 | -9
Oc1ccc(-c2csc(-c3ccccc3)n2)cc1O | 0 | 62* | 20 | -50 | 4
CC(=O)/C(C#N)=C1\NC(=O)C(Cc2cc(Cl)ccc2Cl)S1 (configuration not stated) | / | 8 | 18 | -2 | 2
CC(=O)Nc1ccc(/C=C2/Sc3ccccc3C2=O)cc1 | 0 | 72* | -1 | -28 | 29
CC1(C)C(=O)Nc2ccccc2N1C(=O)COc1ccc(S(=O)(=O)N2CCOCC2)cc1Cl | -5 | 56* | 9 | -19 | 4
Cc1ccc2[nH]cc(C(=O)CN3CCOCC3)c2c1 | 3 | 21 | -4 | -4 | -4
C/C=C/c1ccc(OCCCCOc2ccccc2F)c(OC)c1 | -7 | 14 | 8 | -18 | -21
Cc1ccc(S(=O)(=O)NN2C(=O)/C(=C/c3cccn3C)SC2=S)cc1 | 6 | 54* | -78 | -20 | 6
CC1(C)OC(=O)N(Cc2ccco2)C1(C)O (configuration not stated) | 1 | 7 | 0 | 51* | -2
O=C(CCC1CCN(C(=O)c2cc(C(F)(F)F)ccc2Cl)CC1)NC1CC1 | / | / | -1 | / | /
SMILES | Bim-Mcl-1 | Mcl1 Noxa PPI | MCL1 BIM primary | Mcl1-Bid inh | 14-3-3 Bad PPI
Cc1nc(NC(=O)c2ccccc2)sc1-c1csc(Nc2cccc(Cl)c2)n1 | 0 | 98* | -23 | 94* | 86*
CC(=O)Oc1ccc(Cl)cc1/C=C/c1ccc2ccccc2n1 | -7 | 22 | -1 | 97* | 0
COc1cccc2sc(N)nc12 | / | / | -1 | / | /
O=[N+]([O-])c1ccc2sc(SCc3nc4ccccn4c3Br)nc2c1 | -1 | 56* | 8 | -18 | 31
CN(C)c1ncnc2c1NC1=C(S2)C(=NCCCC(=O)O)CC(C)(C)C1 | -1 | 40 | 32 | -45 | 57
CCOC(=O)C1=C(C)NC(C)=C(C(=O)OCC)C1c1cn(-c2ccccc2)nc1-c1ccco1 | 2 | 0 | -2 | -1 | -9
COC(=O)c1ccc2nc(Nc3nc4c(F)cc(F)cc4s3)sc2c1 | -3 | 81* | 0 | 64* | 49
CC1(c2ccccc2)CC(C)(C)N2C(=O)/C(=C3\SC(=S)NC3=O)c3cccc1c32 (configuration not stated) | -9 | 111* | 25 | 93* | 18
CCC(Sc1ncnc2c1c(-c1ccccc1)cn2-c1ccc(OC)cc1)C(=O)OC (configuration not stated) | -5 | 2 | 7 | 6 | 4
CCc1ccc2c(CN(CC)Cc3nc4ccccc4c(=O)[nH]3)cc(=O)oc2c1 | -1 | -1 | -2 | 90* | -3
CC(C)NCCOCCSc1ccc(Cl)cc1 | -3 | 24 | 10 | 17 | 83*
Cc1ccc(S(=O)(=O)C2CS(=O)(=O)CC2O)cc1 (configuration not stated) | -2 | -10 | -6 | -3 | 11
Cc1ccc(NC(=O)CNCc2ccc(Cl)cc2Cl)cc1S(=O)(=O)N(C)C | / | / | 5 | / | /
COc1ccc(/C=C(/NC(=O)c2ccccc2)C(=O)N/N=C/c2ccncc2)c(OC)c1 | -2 | -1 | 0 | -13 | 7
C=CCOc1cccc(C2C(C(=O)c3cccs3)=C(O)C(=O)N2Cc2cccnc2)c1 (configuration not stated) | 0 | 25 | 2 | -18 | 19
O=C1Nc2ccccc2C1=O | / | / | 2 | / | /
CCCCCOC(=O)C(C)Sc1n[nH]c(=O)[nH]c1=O (configuration not stated) | 0 | -3 | 12 | -86 | -5
Cc1ccc(C(=O)ONc2ccc(N=NC(=O)c3ccccc3O)cc2)cc1 | 3 | 81* | 8 | 102* | 26
Cc1ccc(-n2ncc3c(=O)n(CC(=O)OCc4ccccc4)cnc32)cc1 | -4 | -15 | 6 | -12 | 5
O=C(COC(=O)Cn1cnc2ccccc21)Nc1ccc2c(c1)C(=O)c1ccccc1C2=O | 0 | 84* | 18 | 65* | 46
CCN(CC)C(=O)C1CCCN(Cc2ccccc2F)C1 (configuration not stated) | 3 | 29 | 7 | 14 | 47
COc1ccc(-c2noc(-c3ccccc3F)n2)cc1 | -2 | 6 | 5 | 3 | 6
Cc1nc(NC(=O)c2ccccc2)sc1-c1csc(Nc2ccc(Cl)cc2)n1 | -2 | -16 | -1 | -11 | 70*
CCCCCCCCCCCCCCCC[n+]1cccc2ccccc21 | 0 | 89* | 8 | 91* | 97*[fluorescence artefact?]
COc1ccc(NC(=O)c2cc3sccc3n2Cc2ccc(F)cc2)cc1OC | -2 | -50 | 11 | 58* | 5
O=C1c2cccnc2C(=O)N1Cc1ccc(S(=O)(=O)N2CCN(c3ccc(Cl)cc3)CC2)cc1 | / | / | -1 | / | /
CN(CC(=O)Nc1cccc(C#N)c1)Cc1ccc(Cl)cc1 | 0 | 5 | -3 | 86* | -12
